Assay results published in PubChem BioAssay (EPA / NIEHS).
Records with an inconclusive call do not appear. Activity calls are given as the source filed them. How the source made its calls, unless noted: active means hit-call score of the fitted dose curve at least 0.9, where 1 is the maximum; inconclusive means response in the unintended direction; inactive means score below 0.9.

Target: X-box-binding protein 1 (Homo sapiens) (UniProt P17861)
Sequence (P17861 whole entry, looked up): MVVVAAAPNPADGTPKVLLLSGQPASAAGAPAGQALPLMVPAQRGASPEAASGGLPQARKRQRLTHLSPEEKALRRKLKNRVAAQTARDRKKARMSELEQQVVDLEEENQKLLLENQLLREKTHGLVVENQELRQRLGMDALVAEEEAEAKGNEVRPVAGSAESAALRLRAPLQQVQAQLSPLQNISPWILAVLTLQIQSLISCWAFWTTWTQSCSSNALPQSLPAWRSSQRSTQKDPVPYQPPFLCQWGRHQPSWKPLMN
Assay: ATG_Xbp1_CIS: Attagene CIS-FACTORIAL HepG2 Assay for human X-box Binding Protein 1 (XBP1) (AID 2282972; active means hit-call score of the fitted dose curve at least 0.9, where 1 is the maximum; inactive means score below 0.9)
Conditions: HepG2 XBP1 cis-element reporter, Attagene multiplex; actives raise or lower the signal
In short: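 HepG2, transient MRTU transfection (cis-promoter driven), 24 h compound exposure. Total RNA → oligo(dT) RT → PCR → 6-FAM labeling → HpaI cut → CE. Bidirectional fit vs DMSO.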
With `CNC` the outcome was “inactive”.
With `CCOC(=O)CP(=O)(OCC)OCC` the outcome was “inactive”.
For `Clc1ccc(C2(Cn3cncn3)CC(Br)CO2)c(Cl)c1` (stereo unspecified), the outcome was “inactive”.
For `CCSC(C)CC1CC(=O)C(C(CC)=NOC/C=C/Cl)=C(O)C1` (stereo unspecified), the outcome was “inactive”.
With `CC(C)(OO)c1ccccc1` the outcome was “inactive”.
In the case of `CCCCCCCCSC(=O)Oc1cc(Cl)nnc1-c1ccccc1`, the outcome is reported as “inactive”.
In the case of `CC(=O)[O][Hg][c]1ccccc1`, the AC50 is reported as 3.71 µM (active).
In the case of `Cn1sc(Cl)cc1=O`, the outcome is reported as “inactive”.
For `CCC(C)(C)c1ccc(O)c(C(C)(C)CC)c1`, the outcome was “inactive”.
For `CCOP(=S)(OCC)SCCS(=O)(=O)CC`, the outcome was “inactive”.
With `NC(=O)O` the outcome was “inactive”.
In the case of `CC1(C)Cc2cccc(O)c2O1`, the outcome is reported as “inactive”.
With `Cc1cc(Cl)ccc1O[C@H](C)C(=O)O` the outcome was “inactive”.
With `CC12CC1(C)C(=O)N(c1cc(Cl)cc(Cl)c1)C2=O` (stereo unspecified) the outcome was “inactive”.
In the case of `Cc1ccccc1N`, the outcome is reported as “inactive”.
In the case of `ClCC(Cl)CCl`, the outcome is reported as “inactive”.
For `COC(=O)Cc1ccccc1`, the outcome was “inactive”.
In the case of `COc1cc2c(cc1OC)[C@@]13CCN4CC5=CCO[C@H]6CC(=O)N2[C@H]1[C@H]6[C@H]5C[C@H]43`, the outcome is reported as “inactive”.
In the case of `Clc1nc(Cl)nc(Cl)n1`, the outcome is reported as “inactive”.
With `Cc1cc(=O)[nH]o1` the outcome was “inactive”.
With `O=C(OC1CCCCC1)c1ccccc1C(=O)OC1CCCCC1` the outcome was “inactive”.
For `N#Cc1ccccn1`, the outcome was “inactive”.
For `OCC(O)CCl` (stereo unspecified), the outcome was “inactive”.
For `CC(=[OH+])/C=C(/C)[O-].CC(=[OH+])/C=C(/C)[O-].CC(=[OH+])/C=C(/C)[O-].[Fe]`, the outcome was “inactive”.
In the case of `N#CCc1ccc(Cl)cc1`, the outcome is reported as “inactive”.
For `C[C@]12CC[C@H](O)CC1=CC[C@@H]1[C@@H]2CC[C@]2(C)C(=O)CC[C@@H]12`, the outcome was “inactive”.
For `CC(=O)OC(c1ccccc1)C(Cl)(Cl)Cl` (stereo unspecified), the outcome was “inactive”.
In the case of `CC(C)(C)c1cc(O)ccc1O`, the AC50 is reported as 109 µM (active).
For `CN(CCCC(=O)c1cccnc1)N=O`, the outcome was “inactive”.
For `O=Cc1cccc(Oc2ccccc2)c1`, the outcome was “inactive”.
With `Cc1ccc(N)cc1Cl` the outcome was “inactive”.
With `O=C(O)C(F)(F)C(F)(F)C(F)(F)C(F)(F)C(F)(F)C(F)(F)F` the outcome was “inactive”.
For `CC(C#N)CCC#N` (stereo unspecified), the outcome was “inactive”.
For `O=C(CCl)CCl`, the AC50 was 48.1 µM (active).
With `CCC(C)c1cccc(C(C)CC)c1O` (stereo unspecified) the outcome was “inactive”.
In the case of `ClC1=C(Cl)[C@]2(Cl)[C@H]3[C@H]([C@H]4C=C[C@H]3C4)[C@@]1(Cl)C2(Cl)Cl`, the outcome is reported as “inactive”.
With `CC(C)CCCCCCOC(=O)c1ccccc1C(=O)OCCCCCCC(C)C` the outcome was “inactive”.
With `O=P(O)(O)CN(CP(=O)(O)O)CP(=O)(O)O` the outcome was “inactive”.
With `CCc1ccccc1N` the outcome was “inactive”.

System: not listed separately
Assay: ATG_M_19_TRANS: Attagene TRANS-FACTORIAL HepG2 Assay for M19 Transcription Factor (Internal Marker) (AID 2282974)
Conditions: HepG2 Attagene TRANS-FACTORIAL M19 internal marker reporter
In short: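 Gain-of-signal in reporter mRNA, relative to DMSO, was scored from capillary electrophoresis fluorescence. HepG2 cells carried transiently transfected multiple reporter transcription units and were incubated with test chemicals for 24 h.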
For `CNC`, the outcome was “inactive”.
With `CCOC(=O)CP(=O)(OCC)OCC` the outcome was “inactive”.
With `CCSC(C)CC1CC(=O)C(C(CC)=NOC/C=C/Cl)=C(O)C1` (stereo unspecified) the outcome was “inactive”.
In the case of `CC(C)(OO)c1ccccc1`, the outcome is reported as “inactive”.
For `CCCCCCCCSC(=O)Oc1cc(Cl)nnc1-c1ccccc1`, the outcome was “inactive”.
With `CCC(C)(C)c1ccc(O)c(C(C)(C)CC)c1` the outcome was “inactive”.
In the case of `CCOP(=S)(OCC)SCCS(=O)(=O)CC`, the outcome is reported as “inactive”.
In the case of `NC(=O)O`, the outcome is reported as “inactive”.
For `CC12CC1(C)C(=O)N(c1cc(Cl)cc(Cl)c1)C2=O` (stereo unspecified), the outcome was “inactive”.
With `Cc1ccccc1N` the outcome was “inactive”.
In the case of `ClCC(Cl)CCl`, the outcome is reported as “inactive”.
In the case of `COC(=O)Cc1ccccc1`, the outcome is reported as “inactive”.
In the case of `COc1cc2c(cc1OC)[C@@]13CCN4CC5=CCO[C@H]6CC(=O)N2[C@H]1[C@H]6[C@H]5C[C@H]43`, the outcome is reported as “inactive”.
With `CC(=[OH+])/C=C(/C)[O-].CC(=[OH+])/C=C(/C)[O-].CC(=[OH+])/C=C(/C)[O-].[Fe]` the outcome was “inactive”.
For `C[C@]12CC[C@H](O)CC1=CC[C@@H]1[C@@H]2CC[C@]2(C)C(=O)CC[C@@H]12`, the outcome was “inactive”.
With `CC(=O)OC(c1ccccc1)C(Cl)(Cl)Cl` (stereo unspecified) the outcome was “inactive”.
For `CN(CCCC(=O)c1cccnc1)N=O`, the outcome was “inactive”.
In the case of `O=C(O)C(F)(F)C(F)(F)C(F)(F)C(F)(F)C(F)(F)C(F)(F)F`, the outcome is reported as “inactive”.
With `CC(C#N)CCC#N` (stereo unspecified) the outcome was “inactive”.
For `ClC1=C(Cl)[C@]2(Cl)[C@H]3[C@H]([C@H]4C=C[C@H]3C4)[C@@]1(Cl)C2(Cl)Cl`, the outcome was “inactive”.
For `CC(C)CCCCCCOC(=O)c1ccccc1C(=O)OCCCCCCC(C)C`, the outcome was “inactive”.
With `O=P(O)(O)CN(CP(=O)(O)O)CP(=O)(O)O` the outcome was “inactive”.
In the case of `CCc1ccccc1N`, the outcome is reported as “inactive”.

System: not listed separately
Assay: ATG_GAL4_TRANS: Attagene TRANS-FACTORIAL HepG2 Assay for GAL4 (Internal Marker) (AID 2282976)
Conditions: HepG2 Attagene TRANS GAL4 internal marker reporter
In short: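 Liver HepG2 line bearing multiplexed GAL4-UAS reporter constructs; 24 h chemical treatment. Transcripts were quantified as fluorescent fragments on capillary electrophoresis after RT-PCR and HpaI cut, with activity fitted upward from DMSO.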
In the case of `CNC`, the outcome is reported as “inactive”.
For `CCOC(=O)CP(=O)(OCC)OCC`, the outcome was “inactive”.
For `CCCCCCCCSC(=O)Oc1cc(Cl)nnc1-c1ccccc1`, the outcome was “inactive”.
In the case of `Cn1sc(Cl)cc1=O`, the outcome is reported as “inactive”.
With `NC(=O)O` the outcome was “inactive”.
For `ClCC(Cl)CCl`, the outcome was “inactive”.
In the case of `N#Cc1ccccn1`, the outcome is reported as “inactive”.
In the case of `OCC(O)CCl` (stereo unspecified), the outcome is reported as “inactive”.
In the case of `CC(=[OH+])/C=C(/C)[O-].CC(=[OH+])/C=C(/C)[O-].CC(=[OH+])/C=C(/C)[O-].[Fe]`, the outcome is reported as “inactive”.
For `O=P(O)(O)CN(CP(=O)(O)O)CP(=O)(O)O`, the outcome was “inactive”.

Target: Estrogen-related receptor gamma (Homo sapiens) (UniProt P62508)
Sequence (P62508 whole entry, looked up): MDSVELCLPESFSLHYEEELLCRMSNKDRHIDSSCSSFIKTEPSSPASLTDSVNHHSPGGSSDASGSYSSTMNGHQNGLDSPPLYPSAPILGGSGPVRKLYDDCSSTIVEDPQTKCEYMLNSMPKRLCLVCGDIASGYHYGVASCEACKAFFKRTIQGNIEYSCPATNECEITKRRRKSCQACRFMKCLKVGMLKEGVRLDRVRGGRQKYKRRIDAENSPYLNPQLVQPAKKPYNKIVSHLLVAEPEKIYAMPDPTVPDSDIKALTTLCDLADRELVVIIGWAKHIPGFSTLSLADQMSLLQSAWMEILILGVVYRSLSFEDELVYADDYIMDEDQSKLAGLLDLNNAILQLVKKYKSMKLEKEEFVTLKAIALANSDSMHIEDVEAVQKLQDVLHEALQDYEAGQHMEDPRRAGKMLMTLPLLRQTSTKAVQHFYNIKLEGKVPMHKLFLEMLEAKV
Assay: ATG_ERRg_TRANS: Attagene TRANS-FACTORIAL HepG2 Assay for human Estrogen-Related Receptor gamma (ERRg) (AID 2282977);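 further: hits increase reporter signal over DMSO so potencies reflect activators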
Conditions: HepG2 Attagene TRANS reporter, ERRg transactivation
In short: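 Transfect HepG2 with multiple GAL4-UAS reporter transcription units; dose chemicals 24 h; isolate RNA, reverse-transcribe with oligo(dT), PCR-amplify, label with 6-FAM, digest with HpaI; size fragments by capillary electrophoresis. DMSO serves as negative control.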
For `CCSC(C)CC1CC(=O)C(C(CC)=NOC/C=C/Cl)=C(O)C1` (stereo unspecified), the outcome was “inactive”.
With `CCOP(=S)(OCC)SCCS(=O)(=O)CC` the outcome was “inactive”.
With `NC(=O)O` the outcome was “inactive”.
In the case of `ClCC(Cl)CCl`, the outcome is reported as “inactive”.

Target: Glucocorticoid receptor (Homo sapiens) (UniProt P04150)
Sequence (P04150 whole entry, looked up): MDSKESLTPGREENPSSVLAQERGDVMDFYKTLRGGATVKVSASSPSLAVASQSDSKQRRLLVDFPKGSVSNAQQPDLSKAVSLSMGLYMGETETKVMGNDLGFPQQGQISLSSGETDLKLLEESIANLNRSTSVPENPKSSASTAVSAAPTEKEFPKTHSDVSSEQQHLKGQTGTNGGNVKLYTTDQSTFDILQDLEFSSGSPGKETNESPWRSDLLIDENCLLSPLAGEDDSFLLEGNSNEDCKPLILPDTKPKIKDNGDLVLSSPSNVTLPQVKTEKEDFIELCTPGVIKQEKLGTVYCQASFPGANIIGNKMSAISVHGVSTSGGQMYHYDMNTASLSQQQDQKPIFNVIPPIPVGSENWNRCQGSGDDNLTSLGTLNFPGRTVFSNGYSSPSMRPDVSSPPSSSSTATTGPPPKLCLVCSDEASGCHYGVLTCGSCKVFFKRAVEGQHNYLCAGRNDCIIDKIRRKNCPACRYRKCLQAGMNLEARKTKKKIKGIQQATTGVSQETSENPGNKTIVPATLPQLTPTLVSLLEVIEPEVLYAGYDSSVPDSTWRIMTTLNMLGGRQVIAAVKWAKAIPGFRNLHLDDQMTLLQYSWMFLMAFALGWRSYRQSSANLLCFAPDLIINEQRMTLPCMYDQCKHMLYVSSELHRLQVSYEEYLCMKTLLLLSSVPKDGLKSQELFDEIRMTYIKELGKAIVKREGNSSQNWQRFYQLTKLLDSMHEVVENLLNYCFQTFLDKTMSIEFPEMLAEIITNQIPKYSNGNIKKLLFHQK
Assay: ATG_GR_TRANS: Attagene TRANS-FACTORIAL HepG2 Assay for human Glucocorticoid Receptor (GR) (AID 2282978);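 further: activators score as hits since higher reporter transcript over DMSO is fitted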
Conditions: HepG2 Attagene TRANS GR reporter, mRNA transcription
In short: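 HepG2 transient transfection, multiple reporter units, GAL4-UAS under NR-GAL4 chimera control. 24 h treatment. Reporter mRNA by RT-PCR/CE fluorescence, DMSO as negative control.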
With `CNC` the outcome was “inactive”.
In the case of `Clc1ccc(C2(Cn3cncn3)CC(Br)CO2)c(Cl)c1` (stereo unspecified), the outcome is reported as “inactive”.
For `CCSC(C)CC1CC(=O)C(C(CC)=NOC/C=C/Cl)=C(O)C1` (stereo unspecified), the outcome was “inactive”.
With `CC(C)(OO)c1ccccc1` the outcome was “inactive”.
For `CC(=O)[O][Hg][c]1ccccc1`, the outcome was “inactive”.
In the case of `CCC(C)(C)c1ccc(O)c(C(C)(C)CC)c1`, the outcome is reported as “inactive”.
For `CCOP(=S)(OCC)SCCS(=O)(=O)CC`, the outcome was “inactive”.
With `CC12CC1(C)C(=O)N(c1cc(Cl)cc(Cl)c1)C2=O` (stereo unspecified) the outcome was “inactive”.
In the case of `ClCC(Cl)CCl`, the outcome is reported as “inactive”.
With `COC(=O)Cc1ccccc1` the outcome was “inactive”.
With `Clc1nc(Cl)nc(Cl)n1` the outcome was “inactive”.
In the case of `Cc1cc(=O)[nH]o1`, the outcome is reported as “inactive”.
With `O=C(OC1CCCCC1)c1ccccc1C(=O)OC1CCCCC1` the outcome was “inactive”.
In the case of `N#CCc1ccc(Cl)cc1`, the outcome is reported as “inactive”.
With `C[C@]12CC[C@H](O)CC1=CC[C@@H]1[C@@H]2CC[C@]2(C)C(=O)CC[C@@H]12` the outcome was “inactive”.
With `CC(=O)OC(c1ccccc1)C(Cl)(Cl)Cl` (stereo unspecified) the outcome was “inactive”.
For `CC(C)(C)c1cc(O)ccc1O`, the outcome was “inactive”.
For `CN(CCCC(=O)c1cccnc1)N=O`, the outcome was “inactive”.
For `ClC1=C(Cl)[C@]2(Cl)[C@H]3[C@H]([C@H]4C=C[C@H]3C4)[C@@]1(Cl)C2(Cl)Cl`, the outcome was “inactive”.
For `O=P(O)(O)CN(CP(=O)(O)O)CP(=O)(O)O`, the outcome was “inactive”.
